This note sets out measurements from PubChem BioAssay (NCI).

This is part of a sample that, as a whole, favours compounds with a hit. Of some 83,000 tested, about 20% had one in any assay.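 Note: values are percent growth. 100 is the growth of untreated cells, values between 100 and 0 indicate rising inhibition; between -100 and 0 indicates cell death.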 Values without a mark were called inactive. Calls of active or inactive are those of the source. The calls were made as follows: active = growth percent below 10; inactive = the rest.

Some test systems named below: HCT-15 colon; SNB-75 CNS; SNB-19 CNS; PC-3 prostate; SK-MEL-5 melanoma; UACC-62 melanoma; LOX IMVI melanoma; SK-MEL-28 melanoma; U251 CNS.
Holding throughout (test): NCI-60 one-dose screen, 48 h (100 = growth as untreated, 0 = no growth, -100 = all killed)
Holding throughout (details): 10 µM unless noted

Turning to `NCCN1CCN(c2nccc(-c3ccc4ccccc4c3)n2)CC1`, the growth with HCT-15 colon was 4.28% (active); with SNB-75 CNS, 82.1%; in the assay on SNB-19 CNS, 63.9%; in the assay with PC-3 prostate, 45.6%; in the assay on SK-MEL-5 melanoma, 54.9%; with UACC-62 melanoma it was -65.3% (active). Further, the growth was -64.8% (active) in the assay on LOX IMVI melanoma and -43.4% (active) in the assay on SK-MEL-28 melanoma.

`CC/C=C\C[C@H](O)C/C=C1/C(=O)C=C[C@@H]1C/C=C\CCCC(=O)NC`: the growth with HCT-15 colon is -28.4% (active); with SNB-75 CNS it was 62.5%; in the assay with SNB-19 CNS it was 22.5%; in the assay on U251 CNS it was -8.98% (active); in the assay with PC-3 prostate, 13.6%; in the assay with SK-MEL-5 melanoma, -94.5% (active). Further, the growth in the assay on UACC-62 melanoma was -45.3% (active); in the assay with LOX IMVI melanoma it was -72.2% (active); in the assay on SK-MEL-28 melanoma, -17.1% (active).

Regarding `COc1ccc(-c2cc(-c3cccnc3)nc3sc4c(=O)n(-c5ccc(C)cc5)nnc4c23)cc1OC`, the growth with HCT-15 colon was 103%; in the assay on SNB-75 CNS, 85.8%; in the assay on U251 CNS, 104%; in the assay with PC-3 prostate, 95.8%; with SK-MEL-5 melanoma it was 97.4%; in the assay with UACC-62 melanoma it was 98.7%. For the same molecule, the growth was 97.2% in the assay with LOX IMVI melanoma and 99.9% in the assay with SK-MEL-28 melanoma.

For the molecule `COc1cc(OC)c(/C=C/S(=O)(=O)Cc2cnc(OC)c(N)c2)c(OC)c1`, the growth in the assay with HCT-15 colon was 9.83% (active); with SNB-75 CNS it was 42.1%; in the assay with SNB-19 CNS, 31.3%; with U251 CNS, 10.5%; in the assay with PC-3 prostate it was 27.8%; in the assay on SK-MEL-5 melanoma, -24.8% (active). Further, the growth is 40.1% in the assay with UACC-62 melanoma, 8.96% (active) in the assay on LOX IMVI melanoma and 56.2% with SK-MEL-28 melanoma.

As to `CC[C@H](Nc1ncnc(N)c1C(N)=O)c1nc2cccc(NCc3ccc(C(=O)NO)cc3)c2c(=O)n1-c1ccccc1`, the growth is 105% with HCT-15 colon; 68.2% in the assay with SNB-19 CNS; 52.9% with U251 CNS; 92.1% in the assay with PC-3 prostate; 87.9% in the assay on SK-MEL-5 melanoma; 63.3% with UACC-62 melanoma. The growth with LOX IMVI melanoma is 103%; in the assay on SK-MEL-28 melanoma, 69.2%.

As for `CS(CCCCN=C=S)=NC(=O)c1c(F)c(F)c(F)c(F)c1F` (configuration not stated), the growth in the assay with HCT-15 colon is 37.3%; in the assay with SNB-75 CNS, 74.3%; in the assay on SNB-19 CNS it was 91.9%; with U251 CNS, 80.3%; with PC-3 prostate it was 95.8%; in the assay on SK-MEL-5 melanoma, 96.1%. For the same molecule, the growth is 51.9% in the assay with UACC-62 melanoma, 28.3% in the assay with LOX IMVI melanoma and 85.9% in the assay with SK-MEL-28 melanoma.

With `COc1ccc(/C=N\NC(=O)CN2CCN(c3cc4c(cc3F)c(=O)c(C(=O)N/N=C/c3ccc(OC)cc3)cn4C3CC3)CC2)cc1`, the growth is 76.6% in the assay with HCT-15 colon; 86.2% in the assay with SNB-19 CNS; 95% in the assay with U251 CNS; 71.9% with PC-3 prostate; 72.2% in the assay with SK-MEL-5 melanoma; 83.3% with UACC-62 melanoma. For the same molecule, the growth in the assay on LOX IMVI melanoma was 90.1%; with SK-MEL-28 melanoma, 93.9%.

With `COc1ccc(-c2cc(-c3ccc(N(C)C)cc3)nc(NC(=O)c3ccncc3)n2)cc1`, the growth in the assay with HCT-15 colon is 90.4%; in the assay on SNB-19 CNS, 90.2%; in the assay with U251 CNS, 98%; in the assay with PC-3 prostate it was 83.5%; in the assay on SK-MEL-5 melanoma, 89.2%; in the assay with UACC-62 melanoma, 101%. Besides, the growth in the assay with LOX IMVI melanoma is 91.7%; in the assay on SK-MEL-28 melanoma, 108%.

In the case of `C=C(C[n+]1ccccc1)[C@@H]1CC[C@]2(C(=O)OC)CC[C@]3(C)[C@H](CC[C@@H]4[C@@]5(C)CC[C@H](O)C(C)(C)[C@@H]5CC[C@]43C)[C@@H]12`, the growth in the assay on HCT-15 colon is 106%; with SNB-19 CNS, 106%; with U251 CNS, 99%; with PC-3 prostate, -77.4% (active); in the assay with SK-MEL-5 melanoma, 96.5%; with UACC-62 melanoma, 91.5%. For the same molecule, the growth in the assay with LOX IMVI melanoma was 92%; with SK-MEL-28 melanoma, 108%.

Regarding `Cc1cccc(NC(=O)c2sc3nc4c(cc3c2N)C(=O)CCC4)c1`, the growth was 28.9% in the assay with HCT-15 colon; 4.87% (active) in the assay on SNB-75 CNS; 42.1% with SNB-19 CNS; 27.1% in the assay with PC-3 prostate; 22.8% in the assay on SK-MEL-5 melanoma; 22% in the assay with UACC-62 melanoma. Besides, the growth with LOX IMVI melanoma was 54.4%; with SK-MEL-28 melanoma it was 62.2%.

`COc1ccc(/C=c2/c(=O)[nH]c3nc4sc(C)c(C)c4c(=O)n23)cc1`: the growth with HCT-15 colon was 73.2%; in the assay on SNB-75 CNS it was 93.2%; in the assay on SNB-19 CNS it was 88.4%; in the assay on SK-MEL-5 melanoma it was 90.8%; with UACC-62 melanoma, 80.4%; in the assay on LOX IMVI melanoma it was 91.1%. Further, the growth with SK-MEL-28 melanoma is 102%.

In the case of `Cc1cc(=O)oc2cc(Oc3nc(-c4ccc(Cl)cc4)cn4c(-c5ccc(Cl)cc5)cnc34)ccc12`, the growth is 63.8% with HCT-15 colon; 91.6% with SNB-75 CNS; 88.1% in the assay on U251 CNS; 87.9% with PC-3 prostate; 84.4% in the assay with SK-MEL-5 melanoma; 99.3% in the assay on UACC-62 melanoma. For the same molecule, the growth in the assay with LOX IMVI melanoma was 84.4%; with SK-MEL-28 melanoma it was 38.3%.

For the molecule `CCCCNc1ccc2c3c1cccc3c(=O)n1c3ccccc3nc21`, the growth was 76.2% in the assay on HCT-15 colon; 73.4% with SNB-75 CNS; 101% in the assay on SNB-19 CNS; 75.5% in the assay on SK-MEL-5 melanoma; 85.9% with UACC-62 melanoma; 75.9% in the assay on LOX IMVI melanoma. The growth in the assay with SK-MEL-28 melanoma was 103%.

As to `Nc1c(C(=O)Nc2cccc3c2OCCO3)sc2nc3c(cc12)CN(Cc1ccccc1)CC3`, the growth was 42.5% with HCT-15 colon; 60.4% in the assay on SNB-19 CNS; 56.9% in the assay on U251 CNS; 55.1% in the assay on PC-3 prostate; 60.8% in the assay with SK-MEL-5 melanoma; 49.3% with UACC-62 melanoma. In addition, the results for the growth in the assay with LOX IMVI melanoma and in the assay on SK-MEL-28 melanoma were 53.2% and 75.4%, respectively.

As for `O=C1CC(c2nc3ccccc3[nH]2)CN1C1CCCCC1` (configuration not stated), the growth with HCT-15 colon is 105%; with SNB-75 CNS, 90.1%; in the assay with SNB-19 CNS, 110%; with U251 CNS it was 99.7%; with PC-3 prostate it was 93.3%; in the assay on SK-MEL-5 melanoma, 101%. The growth in the assay on UACC-62 melanoma is 104%; in the assay on LOX IMVI melanoma, 93.9%; in the assay on SK-MEL-28 melanoma it was 112%.
